Results filed as inconclusive are left out. Entries that show only a call come without a potency. Activity calls are given as the source filed them. Calls come from the whole dose curve; as a rule, active = well fitted activation curve with a large enough effect in the repeat runs; inconclusive = weak or mixed curves; inactive = flat fitted curve, though single readings scatter.
Assay: A CellTox Green Cytotoxicity Assay to monitor cytotoxicity in HEK293 cells - 16 hour (AID 1224888); note: nearly all actives have a fitted effect of over 35% in size
Conditions: CellTox Green fluorescence; series mostly up to 76.8 µM
Excerpt: National Center for Advancing Translational Sciences [NCATS]
NIH Chemical Genomics Center [NCGC]
U.S. Environmental Protection Agency [EPA]
National Institutes of Environmental Health Sciences [NIEHS]
National Toxicology Program [NTP]
Cell-based models are critical for drug discovery. Determining the natural cytotoxic effects resulting from test compounds is an essential research activity. A CellTox Green Cytotoxicity Assay to monitor cytotoxicity in real time of continues cell culture during 40 hours of the compound treatment was used to screen Tox21 10K library compounds in Hek293 cells. CellTox Green Cytotoxicity Assay is a nonlytic, homogeneous, biofluorescent method to measure cytotoxicity in cell culture after experimental manipulation. The assay system uses a proprietary asymmetric cyanine dye that is excluded from viable cells but preferentially stains the dead cell's DNA. […] Viable cells produce no appreciable increases in fluorescence. Therefore, the fluorescence signal produced by the binding interaction with dead cell DNA is proportional to cytotoxicity.
The mixture of Hek293 cell suspension and reagents were dispensed at 600cells/6 ul/well in 1536-well tissue culture treated black solid bottom plates using a Multidrop dispenser. After the assay plates were incubated at a 37 C/5% CO2 incubator for 5 hours, 23 nL of compounds dissolved in DMSO, positive and negative controls was transferred to the assay plate by a pintool work station. The plates were incubated at 37 C for 40 hours. The fluorescence intensity were measured at 0h, 8h, 16h, 24h, 32h and 40h time points using ViewLux plate reader during compound treatment.
For `Oc1ccc(Cl)cc1`, the Potency was “inactive”.
In the case of `Sc1ccccc1`, the Potency is reported as “inactive”.
For `N#Cc1ccccn1`, the Potency was “inactive”.
With `C=CCN=C=S` the Potency was “inactive”.
For `[N-]=[N+]=CC(=O)OC[C@H](N)C(=O)O`, the Potency was “inactive”.
For `CN1C(=O)CCS(=O)(=O)C1c1ccc(Cl)cc1` (stereo not given), the Potency was “inactive”.
With `CC12CC1(C)C(=O)N(c1cc(Cl)cc(Cl)c1)C2=O` (stereo not given) the Potency was “inactive”.
In the case of `COc1nc(NC(C)C)nc(NC(C)C)n1`, the Potency is reported as “inactive”.
With `OCCCCO` the Potency was “inactive”.
With `CC(C)CCCCCCOC(=O)c1ccccc1C(=O)OCCCCCCC(C)C` the Potency was “inactive”.
For `CC(=O)C1CCOC1=O` (stereo not given), the Potency was “inactive”.
With `CNC(=O)O/N=C/C(C)(C)S(C)=O` (stereo not given) the Potency was “inactive”.
With `Cl/C=C/Cl` the Potency was “inactive”.
With `COS(=O)(=O)OC` the Potency was “inactive”.
For `ClCCOCCCl`, the Potency was “inactive”.
In the case of `N#CN=C(N)N`, the Potency is reported as “inactive”.
In the case of `CN(C)C(=O)C(c1ccccc1)c1ccccc1`, the Potency is reported as “inactive”.
For `CNCC(O)c1ccc(O)cc1` (stereo not given), the Potency was “inactive”.
With `ClC(Cl)c1ccccc1` the Potency was “inactive”.
With `C=CC(=O)OCC(CC)CCCC` (stereo not given) the Potency was “inactive”.
For `Oc1c(Br)cc(Br)cc1Br`, the Potency was “inactive”.
For `C=C(C)C(=O)OCC(CC)CCCC` (stereo not given), the Potency was “inactive”.
For `Cc1cccc(N)c1C`, the Potency was “inactive”.
For `Cl[C@H]1OCCO[C@@H]1Cl`, the Potency was “inactive”.
For `Cc1cccc(C)c1NC(=O)CN1CCCC1=O`, the Potency was “inactive”.
With `O=C(O)c1cc(Oc2ccc(C(F)(F)F)cc2Cl)ccc1[N+](=O)[O-]` the Potency was “inactive”.
With `C[C@H]1C(=O)O[C@@H]2CCN3CC=C(COC(=O)[C@](C)(O)[C@]1(C)O)[C@H]23` the Potency was “inactive”.
In the case of `CCNc1nc(Cl)nc(NC(C)C)n1`, the Potency is reported as “inactive”.
In the case of `FC(F)(F)c1ccc(Cl)cc1`, the Potency is reported as “inactive”.
In the case of `C=CC#N`, the Potency is reported as “inactive”.
With `CC[N+](=O)[O-]` the Potency was “inactive”.
For `Cc1ccc(N)cc1`, the Potency was “inactive”.
In the case of `CCSC(=O)N1CCCCCC1`, the Potency is reported as “inactive”.
With `CC(C)(C)C(=O)CCl` the Potency was “inactive”.
With `CN(C)CCC#N` the Potency was “inactive”.
For `CNC(=O)O/N=C/C(C)(C)S(C)(=O)=O`, the Potency was “inactive”.
With `Cc1ccccc1N` the Potency was “inactive”.
For `C=CC(=O)OCCCCCC(C)C`, the Potency was “inactive”.
For `O=C(O)COc1ccccc1`, the Potency was “inactive”.
In the case of `CCOC(=O)CC(SP(=O)(OC)OC)C(=O)OCC` (stereo not given), the Potency is reported as “inactive”.

From PubChem BioAssay (Tox21)
